# Reference: the supplement of paper PMC6555819
# Experiments:
# Experiment in all cases: PBM binding z-score (relative to random genomic background probes); higher = stronger binding; sequences stand for … in GC…GCGATTGACAGCGTAGAATGAAGG
# [1] = test system: FXR:RXRa (NR concentration 270 nM, RXRa partner concentration 90 nM)
# Outline: (§1)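 Binding z-scores take random background probes as their reference. They come from custom Agilent 4×180K protein-binding microarrays incubated 1 h with ligand-free nuclear receptor dimers, with antibodies against each partner (one per run) detecting binding. Scanned fluorescence was regression-normalized.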
# [2] = test system: LXRa:RXRa (NR concentration 270 nM, RXRa partner concentration 90 nM)
# Outline: as §1
# [3] = test system: LXRa homodimer (NR concentration 270 nM)
# Outline: as §1
# [4] = test system: LXRb:RXRa (NR concentration 270 nM, RXRa partner concentration 90 nM)
# Outline: as §1
# [5] = test system: LXRb homodimer (NR concentration 270 nM)
# Outline: as §1
# [6] = test system: PPARa:RXRa (NR concentration 270 nM, RXRa partner concentration 90 nM)
# Outline: as §1
# [7] = test system: PPARg:RXRa (NR concentration 180 nM, RXRa partner concentration 90 nM)
# Outline: as §1
# [8] = test system: PPARg:RXRa 270nM:90nM, anti-RXR (NR concentration 270 nM, RXRa partner concentration 90 nM)
# Outline: as §1
# [9] = test system: PPARg:RXRa 30nM:10nM, anti-RXR (NR concentration 30 nM, RXRa partner concentration 10 nM)
# Outline: as §1
# [10] = test system: PPARg:RXRa 90nM:30nM, anti-RXR (NR concentration 90 nM, RXRa partner concentration 30 nM)
# Outline: as §1
sequence,measurement,setting,value
ACTATTAGTTGAGACGAGGGCAACAGATAGGTTG,PBM binding z-score,[1],0.212
same,PBM binding z-score,[2],-0.0273
same,PBM binding z-score,[3],-0.073
same,PBM binding z-score,[4],0.0186
same,PBM binding z-score,[5],0.272
same,PBM binding z-score,[6],0.442
same,PBM binding z-score,[7],0.846
same,PBM binding z-score,[8],-0.171
same,PBM binding z-score,[9],0.0997
same,PBM binding z-score,[10],-0.129
TCTCGGACGACACGAAGGTCAGAGCTTTCCAGAG,PBM binding z-score,[1],1.58
same,PBM binding z-score,[2],0.965
same,PBM binding z-score,[3],-0.0974
same,PBM binding z-score,[4],1.17
same,PBM binding z-score,[5],-0.374
same,PBM binding z-score,[6],1.96
same,PBM binding z-score,[7],0.474
same,PBM binding z-score,[8],1.77
same,PBM binding z-score,[9],2.37
same,PBM binding z-score,[10],2.15
TCATATTGGTAAAAGGTGAAAGTCGGTGTGGTAA,PBM binding z-score,[1],1.65
same,PBM binding z-score,[2],1.92
same,PBM binding z-score,[3],0.474
same,PBM binding z-score,[4],2.06
same,PBM binding z-score,[5],0.291
same,PBM binding z-score,[6],3.73
same,PBM binding z-score,[7],3.98
same,PBM binding z-score,[8],5.67
same,PBM binding z-score,[9],5.38
same,PBM binding z-score,[10],6.18
GCAGACACGTGAAACGCAGGTAACTCAGGGTGGC,PBM binding z-score,[1],-0.868
same,PBM binding z-score,[2],-0.737
same,PBM binding z-score,[3],-0.81
same,PBM binding z-score,[4],-0.691
same,PBM binding z-score,[5],-1.29
same,PBM binding z-score,[6],-0.718
same,PBM binding z-score,[7],0.584
same,PBM binding z-score,[8],-0.446
same,PBM binding z-score,[9],-0.559
same,PBM binding z-score,[10],-0.87
TCTAGGAGGACACGAAAGGTCAGAGCTCGACATC,PBM binding z-score,[1],3.28
same,PBM binding z-score,[2],3.77
same,PBM binding z-score,[3],3.29
same,PBM binding z-score,[4],3.49
same,PBM binding z-score,[5],-0.113
same,PBM binding z-score,[6],3.91
same,PBM binding z-score,[7],1.98
same,PBM binding z-score,[8],3.19
same,PBM binding z-score,[9],2.99
same,PBM binding z-score,[10],2.51
TCATATAGGTAAATGCTAGGTGATAGTCCGATCT,PBM binding z-score,[1],0.869
same,PBM binding z-score,[2],0.734
same,PBM binding z-score,[3],-0.164
same,PBM binding z-score,[4],0.564
same,PBM binding z-score,[5],-0.125
same,PBM binding z-score,[6],1.2
same,PBM binding z-score,[7],1.13
same,PBM binding z-score,[8],2.24
same,PBM binding z-score,[9],3.56
same,PBM binding z-score,[10],2.87
ATATGTAGGTTAAGGGTCATTAAGGTTGGTTCGC,PBM binding z-score,[1],5.05
same,PBM binding z-score,[2],4.87
same,PBM binding z-score,[3],2.72
same,PBM binding z-score,[4],4.3
same,PBM binding z-score,[5],0.865
same,PBM binding z-score,[6],6.59
same,PBM binding z-score,[7],11.6
same,PBM binding z-score,[8],9.59
same,PBM binding z-score,[9],10.3
same,PBM binding z-score,[10],10.7
CCGAGTTGGTTATGGGGCATTCAGGCAACGGTGA,PBM binding z-score,[1],0.0617
same,PBM binding z-score,[2],0.0147
same,PBM binding z-score,[3],-0.147
same,PBM binding z-score,[4],0.0515
same,PBM binding z-score,[5],-0.451
same,PBM binding z-score,[6],0.287
same,PBM binding z-score,[7],0.0793
same,PBM binding z-score,[8],0.583
same,PBM binding z-score,[9],-0.717
same,PBM binding z-score,[10],0.0357
TGACTGAGGTTATAAGATCAGGGAACGTTGCAAA,PBM binding z-score,[1],1.3
same,PBM binding z-score,[2],1.14
same,PBM binding z-score,[3],-0.497
same,PBM binding z-score,[4],1.08
same,PBM binding z-score,[5],-0.238
same,PBM binding z-score,[6],2.27
same,PBM binding z-score,[7],0.706
same,PBM binding z-score,[8],0.976
same,PBM binding z-score,[9],0.531
same,PBM binding z-score,[10],0.783
ATCTCTAGGTAAAATTCAGTGAAAGATCGATAGA,PBM binding z-score,[1],0.583
same,PBM binding z-score,[2],0.493
same,PBM binding z-score,[3],0.422
same,PBM binding z-score,[4],0.121
same,PBM binding z-score,[5],0.916
same,PBM binding z-score,[6],0.171
same,PBM binding z-score,[7],0.606
same,PBM binding z-score,[8],0.699
same,PBM binding z-score,[9],0.552
same,PBM binding z-score,[10],0.917
TCCTATAGGTAATACAGGTGAAAGTCGGCATCTA,PBM binding z-score,[1],0.774
same,PBM binding z-score,[2],0.986
same,PBM binding z-score,[3],-0.00145
same,PBM binding z-score,[4],0.839
same,PBM binding z-score,[5],0.103
same,PBM binding z-score,[6],1.84
same,PBM binding z-score,[7],0.918
same,PBM binding z-score,[8],1.91
same,PBM binding z-score,[9],3.2
same,PBM binding z-score,[10],2.41
TAGCCTAGGTCATTCGGGGGCCAGTATAGAAAGC,PBM binding z-score,[1],5.41
same,PBM binding z-score,[2],4.7
same,PBM binding z-score,[3],1.38
same,PBM binding z-score,[4],5.3
same,PBM binding z-score,[5],9.24
same,PBM binding z-score,[6],4.26
same,PBM binding z-score,[7],3.69
same,PBM binding z-score,[8],4.12
same,PBM binding z-score,[9],1.38
same,PBM binding z-score,[10],3.17
TCATATAGTTAAATGCTAGGTGAAAGTCCGATCT,PBM binding z-score,[1],0.982
same,PBM binding z-score,[2],0.66
same,PBM binding z-score,[3],0.335
same,PBM binding z-score,[4],0.729
same,PBM binding z-score,[5],0.331
same,PBM binding z-score,[6],0.834
same,PBM binding z-score,[7],0.464
same,PBM binding z-score,[8],2.11
same,PBM binding z-score,[9],3.69
same,PBM binding z-score,[10],2.89
CAAACTAGGTCACGGGAAGGTCAAAGTCCGCATG,PBM binding z-score,[1],6.63
same,PBM binding z-score,[2],5.83
same,PBM binding z-score,[3],4.52
same,PBM binding z-score,[4],5.56
same,PBM binding z-score,[5],0.929
same,PBM binding z-score,[6],6.51
same,PBM binding z-score,[7],10.1
same,PBM binding z-score,[8],7.81
same,PBM binding z-score,[9],6.78
same,PBM binding z-score,[10],7.95
ATATGTAGGTTAGGTGGGGTCATTCAGACTAGGC,PBM binding z-score,[1],5.01
same,PBM binding z-score,[2],6.16
same,PBM binding z-score,[3],3.73
same,PBM binding z-score,[4],5.37
same,PBM binding z-score,[5],2.74
same,PBM binding z-score,[6],5.23
same,PBM binding z-score,[7],5.59
same,PBM binding z-score,[8],5.49
same,PBM binding z-score,[9],2.48
same,PBM binding z-score,[10],4.67
CAAACTAGGTCAAGAGGTCAGAGTCCGCTTCCCG,PBM binding z-score,[1],5.85
same,PBM binding z-score,[2],5.23
same,PBM binding z-score,[3],3.2
same,PBM binding z-score,[4],4.21
same,PBM binding z-score,[5],0.8
same,PBM binding z-score,[6],6.08
same,PBM binding z-score,[7],9.79
same,PBM binding z-score,[8],7.9
same,PBM binding z-score,[9],6.89
same,PBM binding z-score,[10],8.32
TGTATTAGTTGAAGGGCAACCGACGAGTCCGTTT,PBM binding z-score,[1],0.551
same,PBM binding z-score,[2],0.588
same,PBM binding z-score,[3],0.228
same,PBM binding z-score,[4],0.491
same,PBM binding z-score,[5],0.587
same,PBM binding z-score,[6],0.462
same,PBM binding z-score,[7],0.102
same,PBM binding z-score,[8],0.95
same,PBM binding z-score,[9],0.864
same,PBM binding z-score,[10],0.871
TAGCCTAGGTCATTGGGCCAGTACAGTACGCATC,PBM binding z-score,[1],4.4
same,PBM binding z-score,[2],3.61
same,PBM binding z-score,[3],1.04
same,PBM binding z-score,[4],2.35
same,PBM binding z-score,[5],0.354
same,PBM binding z-score,[6],3.83
same,PBM binding z-score,[7],3.38
same,PBM binding z-score,[8],3.78
same,PBM binding z-score,[9],0.72
same,PBM binding z-score,[10],2.63
TCTGACAGGTGAAGGTAACTCAGGTACGCAGTCG,PBM binding z-score,[1],0.497
same,PBM binding z-score,[2],1.97
same,PBM binding z-score,[3],-0.123
same,PBM binding z-score,[4],0.856
same,PBM binding z-score,[5],-0.258
same,PBM binding z-score,[6],1.14
same,PBM binding z-score,[7],0.602
same,PBM binding z-score,[8],1.55
same,PBM binding z-score,[9],2.9
same,PBM binding z-score,[10],2.32
CCTACTGGGCCAAGGTCGTTGATCAGTCAAAGCA,PBM binding z-score,[1],0.16
same,PBM binding z-score,[2],0.0412
same,PBM binding z-score,[3],-0.352
same,PBM binding z-score,[4],0.25
same,PBM binding z-score,[5],-0.992
same,PBM binding z-score,[6],1.56
same,PBM binding z-score,[7],1.7
same,PBM binding z-score,[8],2.33
same,PBM binding z-score,[9],0.177
same,PBM binding z-score,[10],1.6
CTGACTGGGGCAGAAAGGTTACCATACCATCCGG,PBM binding z-score,[1],0.933
same,PBM binding z-score,[2],1.01
same,PBM binding z-score,[3],0.207
same,PBM binding z-score,[4],1.5
same,PBM binding z-score,[5],-0.293
same,PBM binding z-score,[6],2.65
same,PBM binding z-score,[7],2.32
same,PBM binding z-score,[8],3
same,PBM binding z-score,[9],1.18
same,PBM binding z-score,[10],2.35
GGAACGAGGGCAAGTTGAAAGCAGAGTTTGATGG,PBM binding z-score,[1],0.833
same,PBM binding z-score,[2],0.231
same,PBM binding z-score,[3],-0.173
same,PBM binding z-score,[4],0.237
same,PBM binding z-score,[5],-0.789
same,PBM binding z-score,[6],1.94
same,PBM binding z-score,[7],1.02
same,PBM binding z-score,[8],1.12
same,PBM binding z-score,[9],0.000931
same,PBM binding z-score,[10],0.87
CCAACTGGGGCATAAGGTTACCATAAGCCAGCCC,PBM binding z-score,[1],0.142
same,PBM binding z-score,[2],1.69
same,PBM binding z-score,[3],-0.161
same,PBM binding z-score,[4],0.858
same,PBM binding z-score,[5],-1.05
same,PBM binding z-score,[6],2.56
same,PBM binding z-score,[7],3.63
same,PBM binding z-score,[8],3.93
same,PBM binding z-score,[9],1.9
same,PBM binding z-score,[10],3.24
ACAGACAGGTGATTAAGGTAACTCAGGCTATCAT,PBM binding z-score,[1],0.396
same,PBM binding z-score,[2],0.0407
same,PBM binding z-score,[3],-0.11
same,PBM binding z-score,[4],-0.0714
same,PBM binding z-score,[5],-0.205
same,PBM binding z-score,[6],0.176
same,PBM binding z-score,[7],0.468
same,PBM binding z-score,[8],0.0075
same,PBM binding z-score,[9],0.0784
same,PBM binding z-score,[10],0.0739
